Laboratory results reported in PubChem BioAssay AID1053180 (Broad Institute, 2014).
Out of some 9,600 compounds screened, about 20 (0.2%) were called active. The sample as a whole holds a higher share of actives than the screen did. Values without a mark were called inactive.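 Rule for the calls: active = highest normalized replicate activity of 15 or more, or at least half the replicates reach 15 or more; inactive = neither condition met.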

assay: activators of Pax4 gene expression, primary screen, RT-PCR, mouse alpha TC1 cells, single point (AID 1053180); conditions: Pax4 mRNA qPCR, 6 days, at 10 µM, active compounds read high, 100% = Pax4 plasmid added at qPCR;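 note: Pax4 Ct normalized to GAPDH with activation seen as lower delta delta Ct; plate controls were plate neutral control wells for no effect and Pax4 plasmid positive control for full effect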

Row | SMILES | activation
1 | COCC(=O)Nc1ccc2c(c1)OC[C@H](C)N(C)C[C@H](C)[C@H](OC)CN(C)C2=O | 0%
2 | CC(C)[C@@H]1CCc2cnnn2COC[C@H](Cc2ccccc2)NC1=O | -0.0175%
3 | N#C[C@H]1[C@@H](c2ccccc2-c2cccc(F)c2)[C@H](CO)N1C(=O)CN1CCOCC1 | 0.006%
4 | CO[C@@H](CN(C)Cc1cc(F)ccc1F)[C@H](C)CN(C(=O)Nc1ccc(C(F)(F)F)cc1)[C@H](C)CO | 0.0205%
5 | CC(C)(O)C#Cc1ccc([C@H]2[C@H]3CN(S(C)(=O)=O)CCCCN3[C@H]2CO)cc1 | 0.0005%
6 | O=C(C[C@H]1CC[C@@H]2[C@H](COC[C@H](O)CN2Cc2nccs2)O1)N1CCC(Cc2ccccc2)CC1 | 0.0115%
7 | COc1cccc(S(=O)(=O)N[C@H]2CC[C@@H](CC(=O)NC3Cc4ccccc4C3)O[C@@H]2CO)c1 | 0.0015%
8 | CN1CCN(C(=O)C[C@H]2C[C@H]3c4cc(NS(C)(=O)=O)ccc4O[C@H]3[C@H](CO)O2)CC1 | 0%
9 | CNC[C@H]1Oc2cc(C#Cc3ccccc3OC)ccc2S(=O)(=O)N([C@H](C)CO)C[C@@H]1C | 0.402%
10 | C[C@@H](NC(=O)C[C@H]1CC[C@@H]2[C@@H](COc3ccc(NC(=O)C4CCOCC4)cc3C(=O)N2C)O1)c1ccccc1 | 0.0015%
11 | C[C@@H]1CN([C@H](C)CO)C(=O)c2cc(NS(=O)(=O)c3ccccc3)ccc2O[C@@H](C)CCCCO[C@@H]1CN(C)C(=O)C1CCCCC1 | -0.001%
12 | CCS(=O)(=O)Nc1ccc2c(c1)C(=O)N(C)[C@H]1CC[C@H](CC(=O)NCCCN3CCOCC3)O[C@H]1CO2 | 0%
13 | O=C1CN(S(=O)(=O)c2cccc(F)c2)C[C@@H]2[C@@H](c3ccc(C4=CCCC4)cc3)[C@H](CO)N12 | 0.006%
14 | COc1cccc(C#Cc2ccc([C@H]3[C@H](CO)N4C(=O)CN(C(=O)Cc5cccnc5)C[C@@H]34)cc2)c1 | 0%
15 | O=C1Nc2ccccc2OCc2cn(nn2)CC[C@H]1Cc1ccc(-c2ccccc2)cc1 | 0.059%
16 | C[C@H](CO)N1C[C@H](C)[C@@H](CN(C)C(=O)c2ccc3ccn(C)c3c2)OCc2cnnn2CCCC1=O | 0.0015%
17 | Cc1noc(C)c1S(=O)(=O)N(C)C[C@@H]1Oc2c(NC(=O)c3ccc(-c4nccs4)cc3)cccc2C(=O)N([C@@H](C)CO)C[C@H]1C | -0.0005%
18 | COc1cccc(-c2ccc3c(c2)[C@@H]2[C@@H](CCN2S(=O)(=O)C2=NC(C)C=N2)[C@H](CO)N3C)c1 (stereo partly specified) | 0.001%
19 | CC(=O)N1[C@@H]2Cn3c(ccc(-c4cccnc4)c3=O)[C@H]1[C@@H](C(=O)NC1Cc3ccccc3C1)[C@@H]2CO | 0%
20 | CO[C@H]1CN(C)C(=O)c2ccc(NC(=O)c3nc4ccccc4s3)cc2OC[C@H](C)N(Cc2cccnc2)C[C@@H]1C | 0.009%
21 | CCS(=O)(=O)Nc1ccc2c(c1)C(=O)N(C)C[C@H](OC)[C@@H](C)CN(C(=O)c1ccc3c(c1)OCO3)[C@@H](C)CO2 | 0%

Row | SMILES | activation
22 | CC[C@H]1C/C=C\C[C@@H](c2ccccc2)NC(=O)CCC(=O)N1 | -0.01%
23 | C[C@@H]1CCCCO[C@H](CN(C)C(=O)Nc2ccc3c(c2)OCO3)[C@H](C)CN([C@H](C)CO)C(=O)c2cc(NS(=O)(=O)c3ccc(F)cc3)ccc2O1 | 0.0035%
24 | CN1c2ccc(-c3ccc(C#N)cc3)cc2[C@H]2[C@H](CCN2S(=O)(=O)c2ccc(F)cc2)[C@@H]1CO | 0.036%
25 | O=C(c1ccccc1)N1CC(=O)N2[C@H](CO)[C@H](c3ccc(-c4ccccc4)cc3)[C@@H]2C1 | 0.0005%
26 | C/C=C/c1ccc([C@H]2[C@@H](CO)N3C(=O)CN(Cc4ccc(F)cc4)C[C@H]23)cc1 | 0%
27 | C/C=C/c1ccc([C@H]2[C@@H](CO)N3C(=O)CN(Cc4ccc(F)cc4)C[C@@H]23)cc1 | 86.9% (active)
28 | C[C@@H]1CCCCO[C@@H](CN(C)S(=O)(=O)c2ccc(F)cc2)[C@H](C)CN([C@@H](C)CO)C(=O)c2cc(N(C)C)ccc2O1 | 0.002%
29 | C[C@@H]1CN([C@H](C)CO)C(=O)CCCn2nncc2CO[C@@H]1CN(C)Cc1ccccc1C(=O)O | -0.0005%
30 | N#C[C@@H]1[C@@H](c2ccccc2-c2cccc(F)c2)[C@H](CO)N1C(=O)C1CC1 | 0.0185%
31 | O=C(NC1CCCC1)[C@@H]1[C@@H](CO)[C@@H]2Cn3c(ccc(C4=CCCCC4)c3=O)[C@H]1N2CC1CC1 | 0%
32 | O=C(c1ccccn1)N1CC[C@@H]2[C@@H](CO)Nc3ccc(C#Cc4cccnc4)cc3[C@@H]21 | 0.001%
33 | C[C@H]1CN([C@@H](C)CO)C(=O)Cc2cc(NC(=O)C3CCCCC3)ccc2O[C@H]1CN(C)Cc1ccc(Cl)c(Cl)c1 | 0.106%
34 | CN(C)c1ccc2c(c1)[C@@H]1C[C@@H](CC(=O)NC3CCCCC3)O[C@@H](CO)[C@@H]1O2 | 0.029%
35 | O=C(C[C@H]1CC[C@H]2[C@@H](COC[C@H](O)CN2Cc2ccc3c(c2)OCO3)O1)N1CCCCC1 | 0.0435%
36 | O=C(C[C@H]1CC[C@H]2[C@@H](COC[C@@H](O)CN2S(=O)(=O)c2ccc(F)cc2)O1)NCCN1CCCCC1 | 0.003%
37 | CN1C(=O)c2cc(NC(=O)C3CCOCC3)ccc2OC[C@@H]2O[C@H](CC(=O)NCCc3ccncc3)CC[C@H]21 | 0.0015%
38 | COc1ccc2c3c([nH]c2c1)[C@@H](CO)NCC31CN(Cc2cc(F)ccc2F)C1 | 0.0025%
39 | CO[C@@H]1CC[C@@H]2CCOc3c(C#N)cccc3C(=O)N(C)CCCC(=O)N(C)C[C@H]1O2 | 0%
40 | Cc1ccccc1S(=O)(=O)N1C[C@@H]2N[C@H](C1)C2c1ccc(/C=C/c2ccccc2)cc1 (stereo partly specified) | 0.183%
41 | N#Cc1cccc(-c2ccc(C3[C@@H]4CNC[C@H]3N4)cc2)c1 (stereo partly specified) | 0.0045%
